# Hit rate of the full screen: of about 3,200 compounds, about 300 (9.4%) showed activity. This is one part of a sample in which actives are shown more often than they occur. A number with no mark means an inactive call.
# Test system: A673/TR/shEF
# Assay: cell viability (LOESS-normalised, relative to median of negative controls) (log2 ratio); higher = more viable cells (less compound effect), active = hit call of the paper (over 3 MAD below the median)
# Conditions: treatment time: 72 h
# Summary of the method: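 Viability of A673/TR/shEF Ewing sarcoma cells was determined by CellTiter-Glo luminescence. The cells, at 1,500 per well in 384-well plates, were grown with or without doxycycline from 24 h before compound addition to switch on EWS-FLI1 shRNA knockdown, then exposed for three days to library compounds at two or more concentrations or to DMSO controls. Signals were LOESS-corrected plate by plate, normalised to the negative-control median and log2-transformed.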
# [1] = 0.25 µM, library screen: screen2, EWS-FLI1 expression: high (no doxycycline)
# [2] = 0.25 µM, library screen: screen2, EWS-FLI1 expression: low (doxycycline-induced shRNA knockdown)
# [3] = 2.5 µM, library screen: screen2, EWS-FLI1 expression: high (no doxycycline)
# [4] = 2.5 µM, library screen: screen2, EWS-FLI1 expression: low (doxycycline-induced shRNA knockdown)
# [5] = 0.25 µM, library screen: screen1, EWS-FLI1 expression: high (no doxycycline)
# [6] = 0.25 µM, library screen: screen1, EWS-FLI1 expression: low (doxycycline-induced shRNA knockdown)
# [7] = 2.5 µM, library screen: screen1, EWS-FLI1 expression: high (no doxycycline)
# [8] = 2.5 µM, library screen: screen1, EWS-FLI1 expression: low (doxycycline-induced shRNA knockdown)
structure (smiles),measurement,setting,value
O=C([O-])[O-].[Ca+2],cell viability (log2),[1],0.129
same,cell viability (log2),[2],0.105
same,cell viability (log2),[3],0.151
same,cell viability (log2),[4],0.0778
COc1ccc(CN2CCN(Cc3ccc(OC)c(OC)c3OC)CC2)cc1OC,cell viability (log2),[5],0.061
same,cell viability (log2),[6],0.00924
same,cell viability (log2),[7],0.123
same,cell viability (log2),[8],0.0982
CC(C)N1C(=O)C(=C2C(=O)N(C)c3ccccc32)SC1=S,cell viability (log2),[5],0.0638
same,cell viability (log2),[6],0.00946
same,cell viability (log2),[7],0.0618
same,cell viability (log2),[8],0.138
C[C@H]1C(=O)CC[C@@H]2[C@]1(C)CC[C@H]1[C@@]2(C)CC[C@@]2(C)[C@@H]3CC(C)(C)CC[C@]3(C)CC[C@]12C,cell viability (log2),[5],0.031
same,cell viability (log2),[6],0.0462
same,cell viability (log2),[7],0.0143
same,cell viability (log2),[8],0.0816
O=c1c(O)c(-c2cc(O)c(O)c(O)c2)oc2cc(O)cc(O)c12,cell viability (log2),[5],0.0195
same,cell viability (log2),[6],0.156
same,cell viability (log2),[1],0.118
same,cell viability (log2),[2],0.093
same,cell viability (log2),[7],0.0517
same,cell viability (log2),[8],0.0582
same,cell viability (log2),[3],0.111
same,cell viability (log2),[4],0.0599
O=c1c(O)c(-c2ccc(O)c(O)c2)oc2cc(O)cc(O)c12,cell viability (log2),"0.025 µM, library screen: screen1, EWS-FLI1 expression: high (no doxycycline)",0.22
same,cell viability (log2),"0.025 µM, library screen: screen1, EWS-FLI1 expression: low (doxycycline-induced shRNA knockdown)",0.00571
same,cell viability (log2),[5],0.112
same,cell viability (log2),[6],0.018
same,cell viability (log2),[1],0.12
same,cell viability (log2),[2],0.0619
same,cell viability (log2),[7],0.108
same,cell viability (log2),[8],0.0969
same,cell viability (log2),[3],0.176
same,cell viability (log2),[4],0.00939
same,cell viability (log2),"25 µM, library screen: screen1, EWS-FLI1 expression: high (no doxycycline)",-1.43 (active)
same,cell viability (log2),"25 µM, library screen: screen1, EWS-FLI1 expression: low (doxycycline-induced shRNA knockdown)",0.0272
COc1cc(O)c2c(=O)c(O)c(-c3ccc(O)c(O)c3)oc2c1,cell viability (log2),[5],-0.00867
same,cell viability (log2),[6],0.0259
same,cell viability (log2),[7],0.0453
same,cell viability (log2),[8],0.0969
N#Cc1c2c(c(Nc3ccc(O)cc3)n3c1nc1ccccc13)CCC2,cell viability (log2),[5],0.0182
same,cell viability (log2),[6],0.0391
same,cell viability (log2),[7],0.0659
same,cell viability (log2),[8],0.0482
CCOC(=O)c1c(C)cc(O)cc1O,cell viability (log2),[5],0.0788
same,cell viability (log2),[6],0.0693
same,cell viability (log2),[7],0.0357
same,cell viability (log2),[8],0.0819
CC1=C(C(=O)OC2CCCC2)C(c2coc3ccccc3c2=O)C2=C(CC(C)(C)CC2=O)N1 (configuration not stated),cell viability (log2),[5],0.0783
same,cell viability (log2),[6],0.0738
same,cell viability (log2),[7],0.145
same,cell viability (log2),[8],0.0146
C#CCN(C)CCCOc1ccc(Cl)cc1Cl,cell viability (log2),[1],0.27
same,cell viability (log2),[2],0.097
same,cell viability (log2),[3],0.132
same,cell viability (log2),[4],0.147
C#CCN(C)Cc1ccccc1,cell viability (log2),[5],0.0858
same,cell viability (log2),[6],0.0954
same,cell viability (log2),[1],0.078
same,cell viability (log2),[2],-0.0346
same,cell viability (log2),[7],0.175
same,cell viability (log2),[8],0.102
same,cell viability (log2),[3],-1.76 (active)
same,cell viability (log2),[4],-2.08 (active)
CN(C)CCN(Cc1ccccc1)c1ccccn1,cell viability (log2),[5],0.0764
same,cell viability (log2),[6],0.111
same,cell viability (log2),[7],0.247
same,cell viability (log2),[8],0.229
COc1ccc(CN2CCN(Cc3ccc(OC)c(OC)c3OC)CC2)cc1Br,cell viability (log2),[5],0.104
same,cell viability (log2),[6],0.0582
same,cell viability (log2),[7],0.0165
same,cell viability (log2),[8],0.0422
Cc1ccc(OCC(=O)N2CCC(C)CC2)c(C)c1,cell viability (log2),[5],0.0605
same,cell viability (log2),[6],0.118
same,cell viability (log2),[7],0.14
same,cell viability (log2),[8],0.114
COc1ccc2c(c1)CCC1=CC(=O)CC[C@@]12C,cell viability (log2),[5],0.0515
same,cell viability (log2),[6],0.00881
same,cell viability (log2),[7],0.19
same,cell viability (log2),[8],0.155
CC1C2C(CC3C4CC[C@@H]5CC(=O)CC[C@]5(C)C4CC[C@@]32C)OC12CC[C@@H](C)CO2 (some centres not stated),cell viability (log2),[5],0.0621
same,cell viability (log2),[6],0.0593
same,cell viability (log2),[7],0.124
same,cell viability (log2),[8],0.0882
COCCN1C(=O)/C(=C\c2ccc(-c3ccc(Br)cc3)o2)SC1=S,cell viability (log2),[5],0.0753
same,cell viability (log2),[6],0.00476
same,cell viability (log2),[7],0.101
same,cell viability (log2),[8],0.0615
CN(Cc1cnc2nc(N)nc(N)c2n1)c1ccc(C(=O)N[C@@H](CCC(=O)O)C(=O)O)cc1,cell viability (log2),"0.025 µM, library screen: screen2, EWS-FLI1 expression: high (no doxycycline)",0.0134
same,cell viability (log2),"0.025 µM, library screen: screen2, EWS-FLI1 expression: low (doxycycline-induced shRNA knockdown)",0.0597
same,cell viability (log2),"0.103 µM, library screen: screen3, EWS-FLI1 expression: high (no doxycycline)",-0.0597
same,cell viability (log2),"0.103 µM, library screen: screen3, EWS-FLI1 expression: low (doxycycline-induced shRNA knockdown)",0.0506
same,cell viability (log2),[1],-0.406 (active)
same,cell viability (log2),[2],0.0894
same,cell viability (log2),"0.308 µM, library screen: screen3, EWS-FLI1 expression: high (no doxycycline)",-0.512 (active)
same,cell viability (log2),"0.308 µM, library screen: screen3, EWS-FLI1 expression: low (doxycycline-induced shRNA knockdown)",0.0568
same,cell viability (log2),"0.926 µM, library screen: screen3, EWS-FLI1 expression: high (no doxycycline)",-0.53 (active)
same,cell viability (log2),"0.926 µM, library screen: screen3, EWS-FLI1 expression: low (doxycycline-induced shRNA knockdown)",0.0108
same,cell viability (log2),[3],-0.754 (active)
same,cell viability (log2),[4],0.0271
same,cell viability (log2),"2.8 µM, library screen: screen3, EWS-FLI1 expression: high (no doxycycline)",-0.711 (active)
same,cell viability (log2),"2.8 µM, library screen: screen3, EWS-FLI1 expression: low (doxycycline-induced shRNA knockdown)",0.0377
same,cell viability (log2),"8.3 µM, library screen: screen3, EWS-FLI1 expression: high (no doxycycline)",-0.751 (active)
same,cell viability (log2),"8.3 µM, library screen: screen3, EWS-FLI1 expression: low (doxycycline-induced shRNA knockdown)",0.0521
same,cell viability (log2),"25 µM, library screen: screen2, EWS-FLI1 expression: high (no doxycycline)",-0.743 (active)
same,cell viability (log2),"25 µM, library screen: screen2, EWS-FLI1 expression: low (doxycycline-induced shRNA knockdown)",0.0873
same,cell viability (log2),"25 µM, library screen: screen3, EWS-FLI1 expression: high (no doxycycline)",-0.797 (active)
same,cell viability (log2),"25 µM, library screen: screen3, EWS-FLI1 expression: low (doxycycline-induced shRNA knockdown)",0.0291
CN(Cc1cnc2nc(N)nc(N)c2n1)c1ccc(C(=O)N[C@H](CCC(=O)O)C(=O)O)cc1,cell viability (log2),[1],0.209
same,cell viability (log2),[2],0.115
same,cell viability (log2),[3],0.0762
same,cell viability (log2),[4],0.165
Nc1nc(N)c2nc(CNc3ccc(C(=O)N[C@@H](CCC(=O)O)C(=O)O)cc3)cnc2n1,cell viability (log2),[5],-1.62 (active)
same,cell viability (log2),[6],-0.186 (active)
same,cell viability (log2),[1],0.137
same,cell viability (log2),[2],0.126
same,cell viability (log2),[7],0.122
same,cell viability (log2),[8],0.141
same,cell viability (log2),[3],0.123
same,cell viability (log2),[4],0.134
O=C(O)CCC(NC(=O)c1ccccc1C(=O)O)C(=O)O (configuration not stated),cell viability (log2),[1],0.0764
same,cell viability (log2),[2],0.0149
same,cell viability (log2),[3],0.157
same,cell viability (log2),[4],0.0718
CCCCCN(CCCCC)C(=O)C(CCC(=O)O)NC(=O)c1ccc(Cl)c(Cl)c1 (configuration not stated),cell viability (log2),[1],0.131
same,cell viability (log2),[2],0.0648
same,cell viability (log2),[3],0.114
same,cell viability (log2),[4],0.0564
Nc1nc(=O)c2nc(CNc3ccc(C(=O)N[C@@H](CCC(=O)O)C(=O)O)cc3)cnc2[nH]1,cell viability (log2),[5],0.0181
same,cell viability (log2),[6],0.031
same,cell viability (log2),[7],0.0902
same,cell viability (log2),[8],0.0775
